Test results reported in PubChem BioAssay AID1159614 (National Center for Advancing Translational Sciences (NCATS), 2016).
The whole screen tested about 45,000 compounds, of which about 65 (0.1%) were called active. The sample holds actives, similar compounds and a random draw of the others, so the mix is not that of the screen. Calls come from the whole dose curve; as a rule, active = well fitted activation curve with a large enough effect; inconclusive = small, poorly fitted or top-dose-only effect; inactive = no such curve, though single readings can be large or run the other way.

Molecular target: Galactocerebrosidase (Homo sapiens) (UniProt P54803)
Assay: A Novel Cell-Based Assay to Identify Small Molecules for B -Galactocerebrosidase; note: nearly all actives have a fitted effect of over 65% in size
Details: 145M-Twi-hGALC-G270D cells (Twitcher mouse brain line with human GALC G270D), HMU-beta-Gal fluorescence, 48 h; series mostly up to 57.5 µM
Description: Lysosomal storage diseases (LSDs) are caused by genetic mutations in genes encoding proteins important for normal lysosomal function. Globoid cell leukodystrophy (GLD), mostly known as Krabbe disease, is a prototype of the neurological LSDs caused by deficiency of beta-galactocerebrosidase (GALC). In brain specimens of GLD patients, psychosine levels are substantially elevated. At elevated concentrations, psychosine becomes cytotoxic to neuronal cells, particularly to oligodendrocytes (OLG), neural cells responsible for myelin formation. Therefore, the biochemical disturbances in GLD are manifested by different degrees of brain demyelination resulting in a broad spectrum of neurological manifestations. Most of the FDA-approved therapies are based on enzyme replacement therapeutic (ERT) agents, which treat non-neurological symptoms of Gaucher disease, Fabry disease, few mucopolysaccharidoses and Pompe disease. Unfortunately, in GLD, a primarily neurological LSD, ERT agents, as large molecular weight molecules unable to cross the blood-brain barrier, which makes this an inefficacious therapeutic approach. In GLD, increasing the residual GALC activity just above the critical threshold (~10% of wild type enzymatic activity), the cytotoxic levels of psychosine will be reduced, avoiding the OLGs apoptosis and the subsequent demyelination process. This will translate in disease stabilization and amelioration of GLD patient symptoms.
A cell-based assay in 1,536-well plate format was developed to implement a quantitative high-throughput screening (qHTS) assay using GLD-disease relevant cells to identify small molecules that produce enhancements of the residual enzymatic activity levels of mutants GALC found and prevalent in GLD patients. Compounds that are active may therefore have some therapeutic application for GLD. After the treatment of live cells for a determined period, using a fluorescent GALC specific substrate, the mutant residual GALC activity is measured. This cell-based qTHS assay was used to screen part of the MLPCN library for small molecule able to increase the mutant GALC enzymatic activity. In this assay, increased fluorescent signal corresponds to enhanced levels of mutant GALC residual enzymatic activity. Activation is the desired outcome for this assay.
NIH Chemical Genomics Center [NCGC]
NIH Molecular Libraries Probe Centers Network [MLPCN]
Assay Submitter (PI): Gustavo Maegawa MD,PhD, University of Florida, Gainesville, FL
2)#Two cell lines were established for the assay: 145M-Twi-hGALC-G270D (brain-derived Twitcher cell line stably expressing human GALC-G270D) and 145M-Twi-hGALC-WT (same 145M-Twi stably expressing human GALC wild type). The Twitcher is the murine C57B/6 model for GLD with naturally occurring homozygous nonsense GALC mutation. The 145M-Twi cell line was established at Maegawa lab (Ribbens J et al 2014).
a.#Media: DMEM/F12 (1:1) with 10% fetal bovine-serum (FBS) with penicillin/streptomycin (PS-1X - 100 I.U./mL of penicillin+100 ug/mL of streptomycin).
b.#The 6-Hexadecanoylamino-4-methylumbelliferyl-b-D-galactoside (HMU-B-gal) substrate was prepared as per Wiederschain et al 1992. Using 20-mL borosilicate tubes, 2.20 mg of HMU-b-Gal was added in each tube to prepare substrate-film with a final air-nitrogen stream evaporation to remove all diluent solvents.
c.#The HMUb-Gal substrate buffer consists of 0.2 M Na2HPO4 (sodium phosphate dibasic)/ 0.1 M Citric Acid with the pH adjusted to 5.2 using HCl. Sodium Azide at 0.02% and Sodium Taurocholate (NaTC) at 1 mg/mL were added to this substrate buffer.
d.#The HMU-b-Gal stopping buffer consist of 0.5 M NaHCO3 (sodium bicarbonate) /0.5 M Na2CO3 (sodium carbonate). […] Triton X-100 at 0.25% was added.
4)#Preparation of HMU-b-Gal substrate tubes
Adding 18.6 mL of the HMUb-Gal substrate buffer to each 20-mL tube (2.20 mg of HMU-b-Gal) will reach a concentration of 0.2 mM. Vortex well the tube until the solution is fully homogenized (clear cloudy solution). […]

Galactocerebrosidase (Homo sapiens), sequence (P54803 whole entry G286D): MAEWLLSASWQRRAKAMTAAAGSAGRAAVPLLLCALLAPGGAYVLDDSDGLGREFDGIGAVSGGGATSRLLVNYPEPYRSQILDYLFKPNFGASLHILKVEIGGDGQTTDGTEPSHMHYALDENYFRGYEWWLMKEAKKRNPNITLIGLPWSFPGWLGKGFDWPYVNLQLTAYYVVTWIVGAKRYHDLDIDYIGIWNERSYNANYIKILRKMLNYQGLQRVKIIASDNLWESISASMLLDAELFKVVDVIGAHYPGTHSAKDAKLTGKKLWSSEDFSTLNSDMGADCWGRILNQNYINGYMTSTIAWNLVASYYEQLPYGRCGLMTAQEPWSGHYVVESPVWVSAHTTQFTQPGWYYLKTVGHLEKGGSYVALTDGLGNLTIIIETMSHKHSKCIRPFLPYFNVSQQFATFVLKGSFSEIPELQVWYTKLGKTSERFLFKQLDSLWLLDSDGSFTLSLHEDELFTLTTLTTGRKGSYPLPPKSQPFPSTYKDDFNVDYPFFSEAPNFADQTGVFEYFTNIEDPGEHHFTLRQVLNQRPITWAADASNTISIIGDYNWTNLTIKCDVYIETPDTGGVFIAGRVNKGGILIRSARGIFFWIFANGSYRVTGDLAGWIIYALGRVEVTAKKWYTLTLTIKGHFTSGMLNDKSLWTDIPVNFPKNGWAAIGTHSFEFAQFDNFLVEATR

Potency, inactive:
Cc1ccc(OCCn2c(CNc3ccccc3C)nc3ccccc32)cc1
Cc1nn(C)c2c1c(C(F)(F)F)cc(=O)n2C(C)C(=O)NCc1ccc(Cl)cc1 (stereo unspecified)
CCOCCCn1c(SCC(=O)Nc2ccc(CC)cc2)nc2ccccc2c1=O
C=Cc1ccc(Cn2c(C(=O)OC)cc3sc(C)cc32)cc1
COc1ccc(CCNC(=O)Cn2c(=O)n(-c3ccccc3)c(=O)c3c(C)c(C)sc32)cc1OC
O=C(NC1CCN(Cc2ccccc2)CC1)c1ccc(Cn2c(=O)c3ccccc3n(Cc3cccc(F)c3)c2=O)cc1
CC1CCCN(c2cc3c(cc2F)c(=O)c(S(=O)(=O)c2cccc(Cl)c2)cn3Cc2ccccc2)C1 (stereo unspecified)
Cc1nc(N2CCOCC2)c2c(C(=O)NCc3cccc(Cl)c3)c(C)oc2n1
O=C(Nc1ccc(S(=O)(=O)N2CCC(c3nc4ccccc4s3)CC2)cc1)c1ccccc1F
Cc1ccc(N(CC(=O)NCC(C)c2ccccc2)S(=O)(=O)N(C)C)cc1 (stereo unspecified)
COc1ccc(-n2ccn(CC(=O)Nc3ccc(C)c(C)c3)c(=O)c2=O)cc1OC
CCCc1nn2c(=O)cc(COC(=O)c3ccc(NC(=O)C(C)Oc4ccccc4)cc3)nc2s1 (stereo unspecified)
CCCSc1nc2sc3c(c2c(=O)n1-c1cccc(Br)c1)CC(C)(C)OC3
Cc1nn(C(C)C(=O)Nc2ccc(C(C)C)cc2)c(=O)c2c1sc1ccccc12 (stereo unspecified)
Cc1cc(C)c(NC(=O)CSc2nc3nccnc3c(=O)n2CCc2c[nH]c3ccccc23)c(C)c1
O=C(CSc1nc(Nc2ccc(F)c(F)c2)c2ccccc2n1)c1ccc(Cl)cc1
CCn1c2c(c(=O)n3ncc(C(=O)N4CCN(c5ccccc5)CC4)c13)CN(Cc1ccc(OC)cc1)CC2
CC(=O)Nc1c(C)nn(-c2ccccc2)c1N1CCC(C(=O)Nc2cc(Cl)ccc2C)CC1
Cc1cc(C)c(-c2n[nH]c3c2C(c2ccccc2F)N(CCO)C3=O)c(O)c1 (stereo unspecified)
Cc1ccc(C)c(CN2C(=O)c3ccccc3S(=O)c3ccc(C(=O)N4CCOCC4)cc32)c1 (stereo unspecified)
COc1ccc(CCNC(=O)c2cc3cccc4c3n2CC(C)S4)c(OC)c1OC (stereo unspecified)
Oc1ccc(-c2nc3ccc(Cl)cn3c2Nc2ccc3c(c2)OCO3)cc1
COc1ccc(S(=O)(=O)N2CCN(c3ccc(F)cc3)CC2)cc1-c1noc(C)n1
O=C(NCc1ccccc1Cl)C1CCN(c2ncnc3c2nc2n3CCCCC2)CC1
Cc1ccc(C)c(Oc2c(C(F)(F)F)oc3c(CN4CCN(C)CC4)c(O)ccc3c2=O)c1
CCc1cccc(C)c1NS(=O)(=O)c1c(C)nc2sccn2c1=O
CCOC(=O)c1c(-c2ccc(OC)cc2)oc2ccc(OCc3ccc(C(=O)OC)cc3)cc12
O=C(O)c1ccc2c(c1)N(Cc1ccc(F)cc1)C(=O)c1ccccc1S2=O (stereo unspecified)
CCNC(=O)c1cc2n(n1)CCCN(Cc1ccc(C)cc1)C2=O
COc1ccccc1CN1CCC(CNC(=O)c2cnn(-c3cccc(Cl)c3)c2C2CCN(C(=O)OC(C)(C)C)CC2)CC1
Cc1cc(NS(=O)(=O)c2ccc3oc(=O)c4ncn(C)c4c3c2)ccc1Br
Cc1cccc(OCCSc2nc3ccccc3n2CC(=O)N2CCCCC2)c1C
CN1C(=O)c2ccccc2Sc2ccc(NC(=O)Cc3ccc(Cl)cc3)cc21
CCc1ccc(NC(=O)CCS(=O)(=O)c2cc3c(cc2Cl)NC(=O)CO3)cc1
COc1cccc(CN2CCc3nc(SCC(=O)Nc4ccccc4)[nH]c(=O)c3C2)c1
Cc1ccccc1-c1nc(CS(=O)(=O)CC(=O)Nc2cc(Cl)cc(Cl)c2)c(C)o1
CCc1nnc(SCC(=O)Nc2cc(OC)ccc2OC)nc1CC
O=C(NCCCO)c1nn(-c2ccc(Cl)cc2)nc1CO
Cn1nnc2c(N3CCN(c4ccccc4)CC3)ncnc21
CN1CCN(C(CNC(=O)c2ccccc2F)c2ccc3c(c2)OCO3)CC1 (stereo unspecified)
COc1ccc(CNC(=O)c2ccc3c(O)c(S(=O)(=O)c4ccccc4)c(=O)[nH]c3c2)cc1
CCC(=O)Nc1cccc(C(=O)OCc2cc(=O)n3nc(CC)sc3n2)c1
Cc1cccc(OCCSc2nc3ccc(NC(=O)COc4ccccc4C)cc3s2)c1
Cc1cccc(CSc2nc3ccncc3n2CC(=O)N(C)C2CCCCC2)c1
Cc1ccccc1CSc1nc(-c2ccccc2)nc2c1Cc1c(CO)cnc(C)c1O2
O=C(Nc1nc2c(s1)CCCC2)c1ccccc1F
COc1ccc(CNC(=O)CSc2n[nH]c(-c3ccc(F)cc3)n2)cc1
COc1ccc(CNS(=O)(=O)c2ccc(-c3cnc(C4CC4)o3)cc2)cc1
CCc1nc2ccc(C(=O)N3CCN(c4cc(Cl)ccc4C)CC3)cc2nc1CC
Cc1ccc(NC(=O)c2ccc(CN3CC(=O)N4CCCCC4C3=O)cc2)c(Cl)c1 (stereo unspecified)
COc1cccc(NC(=O)Nc2ccc3c(c2)N(C)C(=O)c2ccccc2S3)c1
COc1ccccc1-c1nnc(SCC(N)=O)o1
Cc1cccc(C(=O)Nc2ccc(S(=O)(=O)N3CCCCC3c3cccnc3)cc2)c1 (stereo unspecified)
CCc1ccc(NC(=O)c2sc3nc4c(cc3c2N)CN(CC)CC4)cc1
Cc1ccccc1NC(=O)CN1C(=O)C(C)(C)c2ccccc21
Cc1ccc(C(=O)Nc2ccc(OCc3cc(=O)n4c5c(sc4n3)CCCC5)cc2)cc1
COc1ccc(NC(=O)CSc2nccn2Cc2ccc3c(c2)OCO3)cc1
CCOC(=O)c1c(S(=O)(=O)N2CCC(C(=O)NCc3ccccc3OC)CC2)c(C)n(C)c1C
O=C(Nc1ccccc1Br)c1cc(CN2CCCC2)on1
COc1ccc(S(=O)(=O)NCc2cccn2Cc2cccc(C)c2)cc1Cl
Cc1cccc(Cn2c(=O)n(CCC(=O)NCCc3ccc(Cl)cc3)c(=O)c3sccc32)c1
Cc1noc2ncnc(NCc3ccccc3Cl)c12
CCOc1ccc(CCNC(=O)CN(c2ccc(C)cc2)S(=O)(=O)N(C)C)cc1OCC
COc1ccc(C)cc1NC(=O)CCc1c(C)nn(-c2ccc(N3CCOCC3)nn2)c1C
CCc1ccc(N2C(=O)CN(S(=O)(=O)CC)CC2(C)C(=O)NC2CCCCC2)cc1 (stereo unspecified)
Cc1ccc(Cc2nc3ccccc3nc2SCC(=O)Nc2cccc(C(F)(F)F)c2)cc1
Cc1ccc(-n2c(SCC(=O)c3ccccc3)nc3c([nH]c4ccccc43)c2=O)cc1
CC(=O)OC1=C(C(C)=O)N(Cc2ccccc2)S(=O)(=O)c2ccccc21
Brc1cccc(-c2nnn3c2nc(NC2CCCCC2)c2ccccc23)c1
Cc1cccc(N2CCN(C(=O)CCSCc3ccccc3F)CC2)c1C
COc1ccc(-c2c(C)nn3c(N4CCC(C(=O)NCCC(C)C)CC4)cc(C)nc23)cc1OC
Cc1cccc(NC(=O)Cn2c(=O)n(CCC(C)C)c(=O)c3cccnc32)c1
O=[N+]([O-])c1cc(-c2nc(-c3ccccc3)no2)ccc1NCc1ccco1
Cc1cc(NC(=O)c2ccc(-c3ccc(Cl)cc3)o2)cc(-c2nc3ncccc3o2)c1O
CCN(CC)c1ccc(NC(=O)Cn2nc3c(cc2=O)CCCC3)c(C)c1
Oc1c(C(c2ccccc2Cl)N2CCOCC2)sc2nc(-c3ccco3)nn12 (stereo unspecified)
